The values that follow come from PubChem BioAssay (NCATS).

Results filed as inconclusive are left out. Calls of active or inactive are those of the source. Unless noted, calls follow the shape of the dose curve; as a rule, active = well fitted curve in either direction with a large enough effect (not every such curve was filed as active); inconclusive = small, poorly fitted or top-dose-only effect, or another doubt; inactive = flat fitted curve, though single readings scatter.

Assay [1] has as its system HIV-1 nucleocapsid protein NCp7 (binding to TG oligonucleotide). The experiment in a line: HIV Nucleocapsid (AID 346; call rule not given here;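 also: potency is read from the fitted curve at half-maximal effect; potency is for inhibitors that block NC binding and lower polarization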). The settings on record: HIV-1 NC / fluorescein-TGTGTGTG probe, fluorescence polarization. Summed up: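 HIV-1 NC (100 nM) binding to fluorescein-labelled ssDNA TG4xF (10 nM) in Hepes pH 7.5, 250mM NaCl, 1uM ZnCl2, TCEP and 2-mercaptoethanol; compounds pin-transferred, 1 hr room temperature, fluorescence polarization read on CCD imager.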
(In general: Polarisation of emitted light reports the rotation of a fluorescent probe.)

Assay [2] addresses Lysosomal acid glucosylceramidase (Homo sapiens) (UniProt P04062). The assay can be described thus: Glucocerebrosidase-p2 (AID 348; in the data active = potency below about 10 µM; also: potency is read from the fitted curve at half-maximal effect). The note with it: purified GBA, blue fluorogenic substrate, 40 min. Summed up:
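Normal human glucocerebrosidase (0.2 nM) with blue fluorogenic substrate (80 uM final) in citrate/phosphate pH 5.9 with 10mM sodium taurocholate, 0.01% tween-20; 40 min RT, NaOH/glycine stop; fluorescence Ex 365/Em 440; AC50 from a titration from 0.6 nM upwards.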

Assay [3] in a line: AP1 Signaling Pathway (AID 357).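 Also: ME-180 reporter cells stimulated with EGF at its EC50 level; % is scaled to controls: 0 for no effect and ±100 for the full control effect.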 The note with it: ME-180 AP-1-bla reporter, EGF-induced, beta-lactamase ratio, 5 h; series mostly up to 17.2 µM. Summed up:
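Cells are seeded overnight, exposed to compound titrations and an EC50 level of EGF for 5 hours at 37 °C, then loaded with CCF4 dye for 2.5 hours. Beta-lactamase activity under the AP-1 element is read as a blue/green ratio.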

Assay [4] addresses Cytochrome P450 1A2 (Homo sapiens) (UniProt P05177). The experiment in a line: p450-cyp1a2 (AID 410; calls by dose curve). The note with it: recombinant CYP1A2, luciferin-ME demethylation, luminescence; series mostly up to 25.6 µM. Summed up: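 Read-out is luminescence from luciferin produced by CYP1A2 demethylation of Luciferin-ME (100uM, at Km). Detection reagent stopped the 60 min NADPH-dependent reaction; signals were normalized to 57 uM furafylline.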

Assay [5] can be described thus: NFAT Signaling Pathway (AID 444).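 Also: carbachol stimulus at about its EC50 of 1 µM final; % is scaled to controls: 0 for no effect and ±100 for the full control effect.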 The note with it: Jurkat NFAT-bla M1, carbachol, beta-lactamase ratio, 5 h; at 7.69 µM (top of the series). The procedure, abridged:
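Read-out: CCF4 FRET ratio (460 nm/530 nm) after 1 h RT dye loading, used for %activity and AC50 from titration series. Cells: Jurkat NFAT-β-lactamase/M1 line, treated with compound plus 1 uM carbachol for 5 h, 37 °C.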

A short description of assay [6]: Stat Signaling Pathway (AID 446).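 Also: ME-180 cervical cancer cells given 40 pM IL-6 alongside compound; SIE-controlled beta-lactamase reporter measured as 460/530 nm FRET emission ratio; % is scaled to controls: 0 for no effect and ±100 for the full control effect.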 The note with it: ME-180 (cervical carcinoma) SIE beta-lactamase reporter, IL-6 stimulated, 5 h; series mostly up to 17.2 µM. The procedure, abridged: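 FRET read-out (405 nm excitation, 460/530 nm emission) of a beta-lactamase reporter under a STAT-inducible element in ME-180 cervical carcinoma cells. Cells with compound receive 40 pM IL-6 for 5 h. Values are normalised to AC90 stimulation and AC90 JAK-inhibitor controls.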

Assay [7] deals with Glucocorticoid receptor (Homo sapiens) (UniProt P04150). The experiment in a line: GR-EFC Redistribution (AID 451; calls by dose curve; also: potency is read from the fitted curve at half-maximal effect). The note with it: CHO-K1 GR-EFC translocation, beta-gal luminescence, 2 h. The procedure, abridged: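 Translocation of GR-ED fusion to nuclear EA restores b-gal, read by luminescence after 1 h room-temperature detection. Engineered CHO-K1 biosensor cells, 1,000/well, exposed 2 h at 37 C to titrations up to 46 uM final.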

Assay [8] addresses Mitogen-activated protein kinase 10 (Mus musculus) (UniProt Q61831). The assay can be described thus: JNK3 AlphaScreen Assay (AID 530).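 Also: kinase came from lysate of stimulated human HepG2 cells; signal reports phosphorylation of biotinylated GST-cJun 1-79 at Ser73 with 10 µM ATP; % is scaled to controls: 0 for no effect and ±100 for the full control effect.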 The note with it: JNK3 lysate, c-Jun phosphorylation; series mostly up to 57.1 µM. The procedure, abridged: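 Kinase buffer: 20 mM Tris-HCl pH 7.6, 10 mM MgCl2, 1 mM DTT, 0.1 mM Na3VO4, 0.01% Tween-20; ATP 10 uM. Substrate biotin-GST-cJun(1-79), enzyme from activated HepG2 lysates. Detection by Ser73 phospho-antibody AlphaScreen.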

Assay [9] addresses 3',5'-cyclic-AMP phosphodiesterase 4B (Homo sapiens) (UniProt Q07343). The assay can be described thus: qHTS Assay for Inhibitors of PDE-IV (AID 607; active = well fitted activation curve with a large enough effect in the main read-out, with a control signal flat, not every such curve was filed as active; also: % of control where 0% means no effect). The note with it: HEK293 ACTOne CNG channel cells, membrane potential fluorescence; series mostly up to 22.9 µM. The procedure, abridged: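 Cell-based read-out of cAMP via a modified cyclic nucleotide-gated channel and membrane potential dye (535/590 nm) in HEK293 cells expressing PDE4 endogenously. Compounds tested up to 22.9 uM final; 100 uM RO 20-1724 reference.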
For orientation: Quantitative high-throughput screening tests each substance at several concentrations.

Assay [10] is described as follows: qHTS Assay for Lipid Storage Modulators (AID 1519; calls by dose curve). The note with it: Drosophila S3 cells, BODIPY lipid droplet/cell ratio, laser cytometry, cells loaded with oleic acid; for activity change, negative = inhibition: at 57.5 µM (top of the series). Summed up:
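Cells seeded at 5,000 per well were treated with compounds over a concentration series and loaded with oleic acid (400 uM, as added). Lipid droplet fluorescence (488 nm excitation, 500-530 nm channel) was read by laser-scanning cytometry and normalized to 20 uM Triacsin C.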

Assay [11] is described as follows: Primary qHTS for small molecule stabilizers of the endoplasmic reticulum resident proteome: Secreted ER Calcium Modulated Protein (SERCaMP) assay (AID 1508630; active = well fitted curve in the direction sought with a large enough effect; an effect the other way counts as inactive or inconclusive; also: % is scaled to controls: 0 for no effect and ±100 for the full control effect). The note with it: SH-SY5Y GLuc-SERCaMP (Gaussia luciferase released on ER calcium loss) secretion, thapsigargin, luminescence; series mostly up to 38.4 µM. The procedure, abridged:
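The SH-SY5Y reporter protocol was run at 3 concentrations up to 38.3 uM (primary) or 11 concentrations (follow-up): 16 h compound, 100 nM thapsigargin for 4 h, then extracellular luciferase luminescence.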

The target in assay [12] is Cytochrome P450 3A4 (Homo sapiens) (UniProt P08684). The experiment in a line: qHTS Assay for Activators of Cytochrome P450 3A4 (AID 885; active = well fitted curve in the direction sought with a large enough effect; an effect the other way counts as inactive or inconclusive; also: nearly all actives have a fitted effect of over 65% in size). The note with it: recombinant CYP3A4, Luciferin-PPXE luminescence, 60 min; series mostly up to 57.1 µM. The procedure, abridged:
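Luminescent readout of luciferin formed from 25 uM Luciferin-PPXE (KM level) by 20 nM CYP3A4 in 200 mM KPO4, with 60 min NADPH-driven reaction at room temperature after 10 min compound exposure. Ketoconazole (57 uM) defined 100% inhibition.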

The target in assay [13] is Cytochrome P450 2C9 (Homo sapiens) (UniProt P11712). The experiment in a line: qHTS Assay for Inhibitors and Substrates of Cytochrome P450 2C9 (AID 883; active = well fitted curve in the direction sought with a large enough effect; an effect the other way counts as inactive or inconclusive; also: potency is read from the fitted curve at half-maximal effect; nearly all actives have a fitted effect of over 60% in size). The note with it: recombinant CYP2C9, luciferin-H luminescence, 60 min; series mostly up to 57.1 µM. Summed up: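 Turnover of Luciferin-H (100uM, KM) by 10nM human CYP2C9 was measured over 60 min at 37C with NADPH regeneration; inhibitors and some substrates reduce luminescence. Data normalized to sulphaphenazole 57uM.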

The target in assay [14] is Cytochrome P450 3A4 (Homo sapiens) (UniProt P08684). The experiment in a line: qHTS Assay for Inhibitors and Substrates of Cytochrome P450 3A4 (AID 884; active = well fitted curve in the direction sought with a large enough effect; an effect the other way counts as inactive or inconclusive; also: % is scaled to controls: 0 for no effect and ±100 for the full control effect; nearly all actives have a fitted effect of over 50% in size). The note with it: recombinant CYP3A4, Luciferin-PPXE luminescence; series mostly up to 57.1 µM. The procedure, abridged: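 Luminescent readout of luciferin produced by CYP3A4 (20 nM) dealkylation of Luciferin-PPXE, 25 uM (its KM). NADPH-driven reaction ran 60 min at RT after 10 min compound preincubation; data scaled to 57 uM ketoconazole as 100% inhibition.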

A short description of assay [15]: Confirmation and Secondary Assay for Modulators of Hemoglobin Beta Chain Splicing at IVS2 654 locus (AID 910; active = well fitted curve in the direction sought with a large enough effect; an effect the other way counts as inactive or inconclusive;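 also: HeLa cells stably carrying EGFP split by mutant beta-globin IVS2-654 intron; per-well total GFP intensity by laser scanning cytometry after 2-day treatment; % of control where 0% means no effect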). The settings on record: HeLa EGFP-654 splicing reporter, GFP fluorescence, 48 h; series mostly up to 46.1 µM. The procedure, abridged: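 Readout: per-well total peak green fluorescence (488 nm ex, 500–520 nm em) from objects 5–250 µm, reflecting correct splicing of an EGFP-654 reporter. Compounds were applied for 2 days at 37 °C to overnight-plated HeLa EGFP-654 cells; controls were DMSO and 500 nM IVS2-654 PNA.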

Assay [16] can be described thus: Confirmation and Secondary Assay for Modulators of Hemoglobin Beta Chain Splicing at IVS2 705 locus (AID 930; active = well fitted curve in the direction sought with a large enough effect; an effect the other way counts as inactive or inconclusive;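 also: HeLa cells stably expressing the EGFP-705 splicing reporter; % of control where 0% means no effect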). The settings on record: HeLa EGFP-705 splicing reporter, GFP fluorescence, 48 h; series mostly up to 46.1 µM. Summed up:
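HeLa cells stably carrying EGFP interrupted by mutant beta-globin IVS2-705 intron (CMV-driven) were seeded at 500 cells/well, treated next day with compound for 2 days at 37C; corrected splicing restores EGFP, read as total peak GFP intensity per well.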

Where [17] appears, read: measured here: cell count channel max response.
The mark [18] stands for this setting: measured here: lipid channel max response.

Sequence of Cytochrome P450 3A4 (Homo sapiens) (P08684 whole entry, looked up): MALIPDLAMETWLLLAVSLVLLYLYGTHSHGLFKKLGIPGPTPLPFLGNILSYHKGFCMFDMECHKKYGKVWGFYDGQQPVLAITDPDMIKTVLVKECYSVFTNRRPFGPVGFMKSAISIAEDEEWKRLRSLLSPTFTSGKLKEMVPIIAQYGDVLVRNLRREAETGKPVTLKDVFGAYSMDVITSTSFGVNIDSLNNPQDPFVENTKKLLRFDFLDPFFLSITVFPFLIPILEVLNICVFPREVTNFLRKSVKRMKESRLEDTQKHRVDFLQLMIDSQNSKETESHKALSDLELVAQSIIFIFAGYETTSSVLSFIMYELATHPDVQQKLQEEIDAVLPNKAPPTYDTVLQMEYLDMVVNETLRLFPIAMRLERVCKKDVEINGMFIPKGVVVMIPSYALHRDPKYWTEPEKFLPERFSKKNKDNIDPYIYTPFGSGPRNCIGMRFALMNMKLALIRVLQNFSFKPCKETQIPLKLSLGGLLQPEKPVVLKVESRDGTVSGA
Sequence of Cytochrome P450 1A2 (Homo sapiens) (P05177 whole entry, looked up): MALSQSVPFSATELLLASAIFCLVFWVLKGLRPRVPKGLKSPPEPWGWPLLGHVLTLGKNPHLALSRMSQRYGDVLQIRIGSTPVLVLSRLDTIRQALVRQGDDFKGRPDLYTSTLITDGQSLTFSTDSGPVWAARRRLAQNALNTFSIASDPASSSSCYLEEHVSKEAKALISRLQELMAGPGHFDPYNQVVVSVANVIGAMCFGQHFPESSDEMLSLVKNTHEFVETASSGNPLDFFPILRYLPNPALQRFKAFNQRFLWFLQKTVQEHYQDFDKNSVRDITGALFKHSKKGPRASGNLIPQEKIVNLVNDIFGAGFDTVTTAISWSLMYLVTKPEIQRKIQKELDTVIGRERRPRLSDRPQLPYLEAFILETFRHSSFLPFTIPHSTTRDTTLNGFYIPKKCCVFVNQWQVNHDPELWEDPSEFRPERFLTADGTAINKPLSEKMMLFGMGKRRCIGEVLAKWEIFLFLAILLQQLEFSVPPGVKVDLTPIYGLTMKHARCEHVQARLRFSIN
Sequence of Glucocorticoid receptor (Homo sapiens) (P04150 whole entry, looked up, the tested form may be a part): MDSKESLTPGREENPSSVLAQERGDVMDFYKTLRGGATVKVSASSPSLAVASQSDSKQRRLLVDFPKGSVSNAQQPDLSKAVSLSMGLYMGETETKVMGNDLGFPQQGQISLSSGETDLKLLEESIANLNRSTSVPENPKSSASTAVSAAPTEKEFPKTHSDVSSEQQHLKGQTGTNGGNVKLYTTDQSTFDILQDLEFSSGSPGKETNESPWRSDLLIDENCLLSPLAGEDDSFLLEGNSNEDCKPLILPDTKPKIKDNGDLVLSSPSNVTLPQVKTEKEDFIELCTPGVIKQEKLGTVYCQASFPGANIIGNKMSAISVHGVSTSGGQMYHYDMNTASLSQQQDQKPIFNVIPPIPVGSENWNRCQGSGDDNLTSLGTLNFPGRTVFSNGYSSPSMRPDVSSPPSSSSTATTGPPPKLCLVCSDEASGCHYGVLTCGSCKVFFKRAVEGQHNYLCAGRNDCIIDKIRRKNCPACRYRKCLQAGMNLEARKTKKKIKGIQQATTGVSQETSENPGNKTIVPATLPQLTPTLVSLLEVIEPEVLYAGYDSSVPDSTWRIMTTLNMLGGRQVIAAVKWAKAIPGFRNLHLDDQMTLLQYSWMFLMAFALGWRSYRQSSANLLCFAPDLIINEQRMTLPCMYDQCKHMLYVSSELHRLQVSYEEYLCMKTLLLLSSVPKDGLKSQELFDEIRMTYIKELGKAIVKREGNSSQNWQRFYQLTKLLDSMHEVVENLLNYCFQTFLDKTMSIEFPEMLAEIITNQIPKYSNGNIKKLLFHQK
Sequence of 3',5'-cyclic-AMP phosphodiesterase 4B (Homo sapiens) (Q07343 whole entry, looked up): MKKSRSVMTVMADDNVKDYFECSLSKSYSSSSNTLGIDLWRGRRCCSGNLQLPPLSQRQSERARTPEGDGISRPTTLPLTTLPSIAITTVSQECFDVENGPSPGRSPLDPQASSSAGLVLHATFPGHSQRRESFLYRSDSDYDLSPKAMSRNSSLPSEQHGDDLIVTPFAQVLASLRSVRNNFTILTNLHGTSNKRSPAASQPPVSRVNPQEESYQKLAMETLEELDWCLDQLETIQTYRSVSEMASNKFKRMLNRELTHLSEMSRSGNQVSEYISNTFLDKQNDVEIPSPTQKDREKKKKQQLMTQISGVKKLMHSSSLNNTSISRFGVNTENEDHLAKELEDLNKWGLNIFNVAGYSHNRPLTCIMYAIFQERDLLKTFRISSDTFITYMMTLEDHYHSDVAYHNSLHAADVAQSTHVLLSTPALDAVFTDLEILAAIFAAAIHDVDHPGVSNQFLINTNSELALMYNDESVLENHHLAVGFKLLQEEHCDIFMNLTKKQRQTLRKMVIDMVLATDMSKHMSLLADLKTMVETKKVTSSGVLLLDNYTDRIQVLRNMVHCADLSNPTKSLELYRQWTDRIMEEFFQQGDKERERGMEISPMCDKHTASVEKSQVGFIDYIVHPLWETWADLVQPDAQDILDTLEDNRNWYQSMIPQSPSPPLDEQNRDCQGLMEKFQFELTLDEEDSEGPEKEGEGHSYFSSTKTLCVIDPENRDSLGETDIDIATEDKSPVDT
Sequence of Lysosomal acid glucosylceramidase (Homo sapiens) (P04062 whole entry, looked up): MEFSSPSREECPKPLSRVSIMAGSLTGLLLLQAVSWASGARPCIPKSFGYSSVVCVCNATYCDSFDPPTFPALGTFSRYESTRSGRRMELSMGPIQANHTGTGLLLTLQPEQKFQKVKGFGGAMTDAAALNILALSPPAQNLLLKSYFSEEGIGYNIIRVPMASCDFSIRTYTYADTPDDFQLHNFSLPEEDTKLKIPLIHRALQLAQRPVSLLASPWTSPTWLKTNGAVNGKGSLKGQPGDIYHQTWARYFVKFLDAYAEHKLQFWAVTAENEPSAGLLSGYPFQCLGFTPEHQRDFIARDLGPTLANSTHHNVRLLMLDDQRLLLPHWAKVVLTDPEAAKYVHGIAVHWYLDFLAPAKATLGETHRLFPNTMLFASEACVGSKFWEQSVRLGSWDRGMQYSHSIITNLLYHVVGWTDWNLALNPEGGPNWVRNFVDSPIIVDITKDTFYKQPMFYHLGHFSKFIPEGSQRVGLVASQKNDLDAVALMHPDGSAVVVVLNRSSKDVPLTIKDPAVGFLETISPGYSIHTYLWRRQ
Sequence of Cytochrome P450 2C9 (Homo sapiens) (P11712 whole entry, looked up): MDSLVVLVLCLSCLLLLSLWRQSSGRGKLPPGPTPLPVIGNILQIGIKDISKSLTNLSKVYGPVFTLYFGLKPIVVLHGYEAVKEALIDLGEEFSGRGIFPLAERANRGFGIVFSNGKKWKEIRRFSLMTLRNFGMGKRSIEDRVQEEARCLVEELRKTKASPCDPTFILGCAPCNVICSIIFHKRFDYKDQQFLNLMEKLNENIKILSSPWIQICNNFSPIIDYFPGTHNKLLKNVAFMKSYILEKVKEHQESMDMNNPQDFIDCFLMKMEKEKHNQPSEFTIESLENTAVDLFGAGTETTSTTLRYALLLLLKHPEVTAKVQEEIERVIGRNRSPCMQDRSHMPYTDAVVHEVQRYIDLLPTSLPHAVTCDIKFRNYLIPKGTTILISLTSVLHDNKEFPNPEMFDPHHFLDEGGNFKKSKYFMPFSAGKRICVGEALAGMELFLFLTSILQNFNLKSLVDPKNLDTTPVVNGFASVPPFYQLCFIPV

`c1csc(CN2CCC3(CCNCC3)CC2)n1`: the values for the Potency in assay [1], in [2] and in [7] were > 20 µM (inactive), > 11.4 µM (inactive) and > 46 µM (inactive), respectively. For the same molecule, the outcome in assay [3], in assay [6], in assay [8] and in [11] was inactive. The Potency entry in assay [4] and in assay [9] was “inactive” throughout. Also, the activity change, negative = inhibition in assay [5] was -5.8% (inactive); in [10] it was -2.74% (inactive). Besides, the max response was 11.7% in assay [10] (setting [17]) and 11% in [10] (setting [18]).
On to `CC(C)CN1CCCC2(CCN(C(=O)c3ccncc3)CC2)C1`, for which the figures for the Potency in [1], in assay [2] and in assay [7] were > 20 µM (inactive), > 11.4 µM (inactive) and > 46 µM (inactive), respectively. Besides, the result in assay [3], in assay [6], in assay [8] and in assay [11] was inactive. Further, in assay [12], the Potency entry is “inactive”. In addition, the activity change, negative = inhibition in assay [10] was 5.13% (inactive). For the same molecule, the results for the max response in [10] (setting [17]) and in assay [10] (setting [18]) were 11.3% and 20.9%, respectively.
On to `CC(C)CN1CCC2(CC1)CCN(C(=O)Oc1ccccc1)CC2`, for which the Potency in assay [2] was > 11.4 µM (inactive); in assay [7], > 46 µM (inactive). Further, the result in assay [3], in assay [6], in [8] and in [11] was inactive. For the same molecule, the Potency result in assay [4] and in assay [9] was “inactive” throughout. Further, the activity change, negative = inhibition in assay [10] is 3.6% (inactive). Moreover, the max response is -4.31% in [10] (setting [17]) and 1.23% in [10] (setting [18]).
As for `Cc1noc(C)c1C(=O)N1CCC2(CCCN(CC(C)C)C2)CC1`, the Potency is > 11.4 µM (inactive) in assay [2] and > 46 µM (inactive) in [7]. The result in assay [3], in assay [6], in assay [8] and in [11] was inactive. For the same molecule, the Potency result in assay [4] and in [9] was “inactive” each time. Further, the activity change, negative = inhibition in assay [10] was 1.67% (inactive). Further, the max response is -5.22% in [10] (setting [17]) and -1.22% in [10] (setting [18]).
Turning to `COCC(=O)N1CCC2(CCCN(Cc3ccncc3)C2)CC1`, the Potency was > 11.4 µM (inactive) in assay [2], > 46 µM (inactive) in assay [7] and 5.01 µM (active) in assay [13]. Also, the outcome in [3], in assay [6], in assay [8] and in assay [11] was inactive. Further, the Potency result in assay [4], in assay [9] and in assay [12] was “inactive” in each case. Besides, the activity change, negative = inhibition in [10] was 5.89% (inactive). Further, the max response in assay [10] (setting [17]) came to 12.2%; in assay [10] (setting [18]), 21.3%.
On to `CN1CCC2(CC1)CCN(C(=O)Oc1ccccc1)CC2`, for which the Potency in assay [2] is > 11.4 µM (inactive); in [7], > 46 µM (inactive). In addition, the outcome in [3], in [6], in assay [8] and in [11] was inactive. For the same molecule, the activity change, negative = inhibition in assay [10] was 2.73% (inactive). The max response worked out at 2.61% in assay [10] (setting [17]) and 7.31% in assay [10] (setting [18]).
For `COc1c2c(cc3c1OCO3)CC[N+](C)=C2`, the Potency entry in assay [14], in [15] and in [16] was “inactive” throughout. Also, in assay [10], the activity change, negative = inhibition is 10.8% (inactive). In addition, the max response was 8.04% in assay [10] (setting [17]) and 18.3% in assay [10] (setting [18]). For the same molecule, in [11], the outcome was inactive.
On to `c1ccc(N2CC[C@@]3(CCCNC3)C2)nc1`, for which the result in [3], in assay [6], in assay [8] and in [11] was inactive. Besides, the Potency entry in assay [4], in [9] and in [12] was “inactive” each time. Moreover, in assay [7], the Potency was > 46 µM (inactive). Moreover, the activity change, negative = inhibition in assay [10] is 2.13% (inactive). In addition, the max response in assay [10] (setting [17]) stood at 12.4%; in [10] (setting [18]), 16.2%.
For the molecule `CN1CCC2(CC1)CCN(C(=O)c1ccco1)CC2`, the outcome in assay [3], in assay [6], in assay [8] and in assay [11] was inactive. In addition, the activity change, negative = inhibition in assay [5] is -4.13% (inactive); in assay [10], 1.82% (inactive). In assay [7], the Potency was > 46 µM (inactive). Moreover, the Potency entry in assay [9] was “inactive”. Further, the values for the max response in [10] (setting [17]) and in assay [10] (setting [18]) were 21.1% and 24.5%, respectively.
